Screening results: PubChem, National Center for Advancing Translational Sciences (NCATS)
This is a sample that favours compounds with a hit; in the whole collection about 5.5% have one here.
ELG1 repair inh – blocks ELG1-dependent DNA repair in HEK293T cells | HEK293T ELG1-luciferase reporter, luminescence, 16 h; DNA damage induced by 5-fluorouridine | Potency, µM (titrated, usually from 46.1 µM), for inactives: at the top dose activity change, negative = inhibition, usual class: inhibitors | hit rate 2.3% among 330,000; note: potency is the fitted concentration of half-maximal effect; % is set by controls: 0 for no effect and ±100 for the full control effect; nearly all actives have a fitted effect of over 55% in size
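In this reporter screen, reduction of luminescence relative to DMSO vehicle indicated activity. Compounds and 5-fluorouridine were added together to 2,000 cells per well, incubated for 16 hr at 37 °C, then developed with ONE-Glo.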
Giardia kill – Giardia lamblia killing | Giardia lamblia trophozoite viability | activity change, % at 7.66 µM, hits read low | hit rate 0.15% among 340,000 | AID 540267; in the data active = activity change below about -80%; inconclusive = between about -30% and that limit;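 note: parasites exposed to compound for two days anaerobically before the ATP read; % is set by controls: 0 for no effect and ±100 for the full control effect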
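Luminescence from cellular ATP indicates surviving trophozoites (100 cells/well) following 48 hrs anaerobic compound treatment at 37 deg C; signal develops 15-30 min at room temperature.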
FBPA coupling cs – inhibits coupling enzyme system, counter-screen for aldolase hits | activity change, negative = inhibition, % at 58.2 µM, hits read low | coupling enzyme system counterscreen, AmpLite Red fluorescence | hit rate 0.67% among 290,000 | AID 2472; in the data active = activity change below about -30%; note: % is set by controls: 0 for no effect and ±100 for the full control effect
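Activity here indicates interference with the coupling reaction, not aldolase inhibition. Compounds at 57.5 uM final met coupling enzymes for 10 min at RT; substrate and AmpLite Red detection followed, with a 525/598 nm fluorescence read after 20 min.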
Sfp PPTase inh – blocks B. subtilis Sfp PPTase activity | AID 1490 | Q9F4F7 | Potency, µM, for inactives: largest response in the series, negative = inhibition, usual class: inhibitors | hit rate 3.5% among 310,000 | Biochemical Sfp PPTase activity, qHTS;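 note: the enzyme is Sfp with the accession as filed and its product quenches rhodamine fluorescence; potency is the fitted concentration of half-maximal effect; 0% = enzyme reaction without inhibitor and -100% = no enzyme wells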
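After 15 min at room temperature with compound, 15 nM Sfp received 5 uM rhodamine-CoA plus 12.5 uM BHQ-2-ybbR (50 mM Hepes pH 7.6, 10 mM MgCl2). Rate came from the fluorescence difference over 30 min, ex 525/em 598 nm.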
Sfp inh conf – Sfp phosphopantetheinyl transferase inhibition, confirmation; shares compounds with Sfp PPTase inh; Sfp PPTase enzymatic assay, qHTS titration; Potency, µM (top dose mostly 114 µM), for inactives: top-dose activity change, negative = inhibition, actives largely listed as inhibitors; hit rate 79% among 380; AID 2701;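 note: potency is the fitted concentration of half-maximal effect; plate controls were uninhibited Sfp reaction for no effect and no enzyme control for full effect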
Sfp PPTase gel – Inhibits B. subtilis Sfp phosphopantetheinylation. shares compounds with Sfp PPTase inh. purified Sfp, gel-based phosphopantetheinylation read-out. Potency, µM, most hits filed as inhibitors. hit rate 20% among 210;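 active = potency below 100 µM; inconclusive = dose-dependent response but potency above 100 µM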;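 note: band intensities scaled against SCH202676 control wells before curve fitting; potency is an IC50 for inhibitors of Sfp transfer activity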
Casp1 confirm – confirmation of allosteric or competitive inhibitors of human caspase-1. purified caspase-1, fluorogenic substrate cleavage. Potency, µM (series often up to 57.5 µM), without a hit: at the highest dose activity change, negative = inhibition, most hits filed as inhibitors. shares compounds with FBPA coupling cs. AID 896. hit rate 20% among 60; active = well fitted inhibition curve with a large enough effect in the main read-out, with a control signal flat; inconclusive = small, poorly fitted or top-dose-only effect, or a change in a side signal; inactive = no such curve, though single readings can be large or run the other way
Casp7 confirm – confirmation of allosteric or competitive inhibitors of human caspase-7; shares compounds with FBPA coupling cs; recombinant caspase-7, fluorogenic substrate cleavage; Potency, µM (titrated, usually from 57.5 µM), without a hit: top-dose activity change, negative = inhibition, usual class: inhibitors; 60 tested, under 10 active; AID 897; active = well fitted inhibition curve with a large enough effect in the main read-out, with a control signal flat, not every such curve was filed as active; inconclusive = small, poorly fitted or top-dose-only effect, or a change in a side signal; inactive = no such curve, though single readings can be large or run the other way
Casp7 cysteine – counter-screen for redox active caspase-7 inhibitors: cysteine buffer | shares compounds with FBPA coupling cs | caspase-7 enzyme with cysteine, fluorogenic substrate, redox counterscreen | Potency, µM (top dose mostly 57.5 µM), without a hit: at the top dose activity change, negative = inhibition, usual class: inhibitors | 60 tested, under 10 active | AID 908; active = well fitted inhibition curve with a large enough effect in the main read-out, with a control signal flat; inconclusive = small, poorly fitted or top-dose-only effect, or a change in a side signal; inactive = no such curve, though single readings can be large or run the other way
Casp1 cysteine – inhibits caspase-1 in cysteine buffer, redox counter-screen | shares compounds with FBPA coupling cs | recombinant caspase-1, fluorogenic substrate, cysteine buffer | Potency, µM (titrated, usually from 57.5 µM), for the others: at the highest dose activity change, negative = inhibition, usual class: inhibitors | 60 tested, under 10 active | AID 929; active = well fitted inhibition curve with a large enough effect in the main read-out, with a control signal flat; inconclusive = small, poorly fitted or top-dose-only effect, or a change in a side signal; inactive = no such curve, though single readings can be large or run the other way
ELG1 FLuc counter – luciferase inhibition in cell-free luciferin readout for ELG1 hits | Potency, µM (series often up to 46.1 µM), for the others: top-dose activity change, negative = inhibition, most hits filed as inhibitors | hit rate 3% among 350 | shares compounds with ELG1 repair inh | cell-free firefly luciferase luminescence counter-screen, ViewLux; note: potency is the fitted concentration of half-maximal effect; % is set by controls: 0 for no effect and ±100 for the full control effect
ELG1 Luc conf – confirmation of human ELG1-dependent DNA repair inhibitors; shares compounds with ELG1 repair inh; HEK293T ELG1-luciferase levels, luminescence; cells co-treated with 5-fluorouridine; Potency, µM (series often up to 46.1 µM), for the others: top-dose activity change, negative = inhibition, hits mostly inhibitors; hit rate 68% among 670; note: potency is the fitted concentration of half-maximal effect; % is set by controls: 0 for no effect and ±100 for the full control effect; nearly all actives have a fitted effect of over 55% in size
ELG1-Luc MMS – inhibits ELG1-dependent repair under MMS stimulation in HEK293T cells. hit rate 53% among 670. HEK293T luciferase-tagged ELG1 level, MMS stimulated. shares compounds with ELG1 repair inh. Potency, µM (series often up to 46.1 µM), inactives show at the highest dose activity change, negative = inhibition, actives largely listed as inhibitors; note: potency is the fitted concentration of half-maximal effect; % is set by controls: 0 for no effect and ±100 for the full control effect; nearly all actives have a fitted effect of over 60% in size
ELG1 5FU viab – confirmation of ELG1 repair inhibitors: viability with 5FU; shares compounds with ELG1 repair inh; cell viability with 5-FU, ELG1-dependent repair; Potency, µM (series often up to 46.1 µM), for inactives: at the highest dose activity change, negative = viability loss, actives largely listed as cytotoxic; 670 tested, under 10 active; AID 624250;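 note: ELG1-luc HEK293T cells cotreated with 5-fluorouridine at 10 µM final; potency is the fitted concentration of half-maximal effect; viability measured 16 h after compound addition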
ELG1 MMS viab – confirmation of ELG1 repair inhibitors: viability with MMS | Potency, µM (doses to about 46.1 µM), for the others: at the top dose activity change, negative = viability loss, hits mostly cytotoxic | shares compounds with ELG1 repair inh | hit rate 33% among 670 | AID 624251 | Cell viability with MMS, ELG1-dependent DNA repair;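 note: ELG1-luc HEK293T cells co-treated with 10 µM MMS; potency is the fitted concentration of half-maximal effect; viability read 16 h after compound addition; % is set by controls: 0 for no effect and ±100 for the full control effect; nearly all actives have a fitted effect of over 60% in size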
ELG1 unstim viab – counter-screen for ELG1 repair inhibitors: unstimulated cell viability | shares compounds with ELG1 repair inh | cell viability counter-screen, unstimulated, luminescence | Potency, µM (series often up to 45.9 µM), for the others: top-dose activity change, negative = loss of viability, actives largely listed as cytotoxic | hit rate 8% among 900 | AID 624252;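 note: potency is the fitted concentration of half-maximal effect; compound exposure lasted 16 hours before reading; % is set by controls: 0 for no effect and ±100 for the full control effect; nearly all actives have a fitted effect of over 55% in size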
FLuc enzyme – firefly luciferase inhibition counter-screen; shares compounds with ELG1 repair inh; purified firefly luciferase, luminescence counter-screen; Potency, µM (top dose mostly 57.5 µM), without a hit: top-dose activity, negative = inhibition, actives largely listed as inhibitors; hit rate 10% among 350; AID 624253; note: potency is the fitted concentration of half-maximal effect; % is set by controls: 0 for no effect and ±100 for the full control effect
* marks the source's active call; other numbers are inactive results; i = inactive; u = inconclusive; x = not tested or not shown. Unless noted, calls come from the whole dose curve; as a rule, active = well fitted curve in the direction sought with a large enough effect; inconclusive = small, poorly fitted or top-dose-only effect, or another doubt; inactive = no such curve, though single readings can be large; an effect the other way counts as inactive or inconclusive.

SMILES	ELG1 repair inh	Giardia kill	FBPA coupling cs	Sfp PPTase inh	Casp1 confirm	Casp7 confirm	Casp7 cysteine	Casp1 cysteine	others
COc1cc(OC)c(OC)cc1/C=C1/C(=O)NC(=O)N(Cc2ccccc2)C1=O	-2.0%	-23.3	1.9	-14.2%	x	x	x	x
C[C@@H]1CC([C@H](O)CC2CC(=O)NC(=O)C2)C(=O)[C@@H](C)C1 (stereo partly specified)	x	x	x	31.5%	x	x	x	x
C[N+]1([O-])[C@@H]2CC(OC(=O)[C@@H](CO)c3ccccc3)C[C@@H]1[C@H]1O[C@H]12 (stereo partly specified)	x	x	1.4	0.1%	x	x	x	x
O=C(O)c1cc[c]([Hg][Cl])cc1	16.2%	-4.2	x	x	10µM*	-13.7%	-24.9%	2.51µM*
CC[C@@H]1/C=C/C=C/C[C@H](C)[C@@H](O)[C@](C)(O)C(=O)[C@H](C)[C@@H](O)[C@H](C)C(=O)[C@H](C)[C@@H](O)[C@H](C)/C=C/C(=O)O[C@H]2[C@@H](C)[C@@H](CC1)O[C@@]1(CC[C@@H](C)[C@@H](C[C@H](C)O)O1)[C@@H]2C	x	x	x	0.0006µM*	x	x	x	x	Sfp inh conf=0.4%;Sfp PPTase gel=i;ELG1 FLuc counter=u;ELG1 Luc conf=7.06µM*;ELG1-Luc MMS=0.0112µM*;ELG1 5FU viab=u;ELG1 MMS viab=0.0112µM*;ELG1 unstim viab=0.0281µM*;FLuc enzyme=-1.8%
CCn1nc(-c2cccs2)nc2c(=O)n(C)c(=O)nc1-2	u	4.2	-69.2*	-5.0%	0.316µM*	0.631µM*	-10.6%	-3.8%
